# Several values for one entry are separate records, joined by “and”; a condition that tells them apart may be missing. Equal values may be shown once. Records with an inconclusive call do not appear. A call without a number means that no potency is given here. The source holds several records for some structures; these can differ, active in one and inactive in another. Activity calls are given as the source filed them. Calls come from the whole dose curve.
# Experiment: qHTS assay to identify small molecule agonists of the progesterone receptor (PR) signaling pathway - cell viability counter screen (AID 1346799); note: nearly all actives have a fitted effect of over 45% in size
# Conditions: PR-UAS-bla HEK293T viability, CellTiter-Glo luminescence, 16 h; series mostly up to 92.4 µM; activity change, negative = cytotoxicity: at the top concentration
# Summary of the method: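 HEK293T PR-UAS-bla, 3,000 cells/well, 2% charcoal-stripped FBS; 6 h settle, compound 16 h at 37C/5% CO2; LiveBLAzer 2 h RT, then CellTiter-Glo 30 min RT, luminescence read.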
# Potency is the fitted concentration of half-maximal effect.
Structure (SMILES),Potency,"activity change, negative = cytotoxicity"
O=C(O)CC(O)C(=O)O (stereo not drawn),inactive,
CCOc1ccc(NC(C)=O)cc1,inactive,
CC(C)C(=O)Nc1ccc([N+](=O)[O-])c(C(F)(F)F)c1,,-4.91% [at 42.5 µM] (inactive)
NC(=O)c1cccnc1,inactive,
C=C(C)C(=O)OCC(C)O (stereo not drawn),inactive,
O=CC(=O)c1ccccc1,,4.45% (inactive)
O=c1[nH]cc(F)c(=O)[nH]1,28.3 µM (active) and inactive,
NS(=O)(=O)c1cc2c(cc1Cl)NCNS2(=O)=O,,-8.09% (inactive)
CN(C)CCOC(C)(c1ccccc1)c1ccccn1 (stereo not drawn),inactive,
CC(C)NCC(O)c1ccc(O)c(O)c1 (stereo not drawn),inactive,
Cc1cn([C@H]2C=C[C@@H](CO)O2)c(=O)[nH]c1=O,inactive,
CCc1nc(N)nc(N)c1-c1ccc(Cl)cc1,inactive,
C/C=C/C=C/C(=O)O,inactive,
Nc1c(N=Nc2ccc(-c3ccc(N=Nc4cc(S(=O)(=O)O)c5ccccc5c4N)cc3)cc2)cc(S(=O)(=O)O)c2ccccc12,,-7.45% (inactive)
Nc1c2c(nc3ccccc13)CCCC2,inactive,
O=S1(=O)OC(c2ccc(O)cc2)(c2ccc(O)cc2)c2ccccc21,inactive,
CCCCCCCC(=O)OCC(COC(=O)CCCCCCC)OC(=O)CCCCCCC,inactive,
NS(=O)(=O)O,inactive,
Cc1c(C(=O)O)c(O)cc2c1C(=O)c1c(O)c([C@@H]3O[C@H](CO)[C@@H](O)[C@H](O)[C@H]3O)c(O)c(O)c1C2=O,inactive,
CCCCCCCCCCCCCCCC[N+](C)(C)Cc1ccccc1,10 µM (active) and 12.4 µM (active) and 6.68 µM (active),
CC1(C)O[C@@H]2C[C@H]3[C@@H]4CCC5=CC(=O)C=C[C@]5(C)[C@@]4(F)[C@@H](O)C[C@]3(C)[C@]2(C(=O)CO)O1,,16.3% (inactive)
Nc1ccc(S(N)(=O)=O)cc1,inactive,
CN(C)CCOC(c1ccccc1)c1ccccc1,inactive,
CCCCOC(=O)c1ccc(O)cc1,,17.1% [at 42.5 µM] (inactive)
NC1CCCCC1,inactive,
CCN(CC)C(=O)c1cccc(C)c1,inactive,
CNNCc1ccc(C(=O)NC(C)C)cc1,inactive,
OC[C@H]1O[C@H](O[C@]2(CCl)O[C@H](CCl)[C@@H](O)[C@@H]2O)[C@H](O)[C@@H](O)[C@H]1Cl,inactive,

# Reference: PubChem BioAssay (Tox21)
